± gives the standard deviation of the averaged measurements.
Legend:
[1] = test system: CLZ3 (HCA2 human fibroblast dual HR-NHEJ reporter); experiment: NHEJ repair efficiency (GFP+ cells) relative to control (log10 fold); higher = more non-homologous end joining; conditions: 5 µM; doxycycline 0.5 ug/mL
[2] = test system: CLZ3 (HCA2 human fibroblast dual HR-NHEJ reporter); experiment: HR repair efficiency (tdTomato+ cells) relative to control (log10 fold); higher = more homologous recombination; conditions: 5 µM; doxycycline 0.5 ug/mL
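For HR repair efficiency (tdTomato+ cells) relative to control in this document: compound given one day before doxycycline, which switches on I-SceI endonuclease expression to create double-strand breaks within the integrated reporter.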
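For NHEJ repair efficiency (GFP+ cells) relative to control in this document: compound given one day ahead of doxycycline, which switches on I-SceI endonuclease to cut the chromosomally integrated reporter and create DSBs.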

SMILES	NHEJ repair efficiency (log10) [1]	HR repair efficiency (log10) [2]
O=C(O)c1ccc(O)c(O)c1 [3,4-Dihydroxybenzoic acid]	0.00743	-0.033
COc1cc(CNC(=O)CCCCCCC(C)C)ccc1O [Dihydrocapsaicin]	-0.263	-0.256
C[C@@H]1[C@H]2[C@H](O[C@@H]3O[C@H](CO)[C@@H](O)[C@H](O)[C@H]3O)OC=C(C(=O)O)[C@H]2C[C@@H]1O [Loganic Acid]	0.0621	0.135
OC[C@H]1O[C@H](OC[C@H]2O[C@H](O[C@]3(CO)O[C@H](CO)[C@@H](O)[C@@H]3O)[C@H](O)[C@@H](O)[C@@H]2O)[C@H](O)[C@@H](O)[C@H]1O [Raffinose]	-0.133	-0.00512
CCOC(=O)c1cc(O)c(O)c(O)c1 [Gallic Acid Ethyl Ester]	0.018	0.00694
Cc1ccc(C(C)C)cc1O [Carvacrol]	-0.132	-0.173
CC(CC(=O)C[C@@H](C)[C@H]1CC(=O)[C@@]2(C)C3=C(C(=O)[C@@H](O)[C@]12C)[C@@]1(C)CC[C@H](O)C(C)(C)[C@@H]1C[C@@H]3O)C(=O)O (some centres undefined) [Ganoderic Acid G]	0.055	0.106
O=C(O)C1=C[C@@H](O)[C@@H](O)[C@H](O)C1 [Shikimic Acid]	0.128	0.17
COc1cc(-c2oc3cc(O)cc(O)c3c(=O)c2O[C@@H]2O[C@H](CO)[C@@H](O)[C@H](O)[C@H]2O)ccc1O [Isorhamnetin-3-O-Glucoside]	-0.0722	-0.00603
O=C(O)C(O)c1ccccc1 (centres undefined) [Mandelic Acid]	0.0554	0.105
COc1ccc(C(C)=O)c(O)c1 [Paeonol]	0.076	0.17
COc1cc(OC)c2ccc(=O)oc2c1 [5,7-Dimethoxycoumarin]	0.0653	0.0758
C[C@H]1O[C@H](OC[C@H]2O[C@@H](Oc3c(-c4ccc(O)cc4)oc4cc(O)cc(O)c4c3=O)[C@H](O)[C@@H](O)[C@@H]2O)[C@@H](O)[C@@H](O)[C@@H]1O [Kaempferol-3-O-Rutinoside]	0.0149	-0.078
O=C1O[C@H]2[C@@H]3OC(=O)c4cc(O)c(O)c(O)c4-c4c(cc(O)c(O)c4O)C(=O)OC[C@H]2O[C@@H](OC(=O)c2cc(O)c(O)c(O)c2)[C@@H]3OC(=O)c2cc(O)c(O)c3c2[C@@H]2C1=CC(=O)[C@](O)(O3)C2(O)O [Geraniin]	-0.0851	0.0593
OC[C@H]1OC(O)[C@H](O)[C@@H](O)[C@H]1O (stereo partly drawn) [D-Galactose]	0.00385	-0.0597
CC(C)=CCOc1c2ccoc2cc2oc(=O)ccc12 [Isoimperatorin]	-0.032 ± 0.014	0.0188 ± 0.0059
CC(C)=CCC[C@](C)(O[C@@H]1O[C@H](CO)[C@@H](O)[C@H](O)[C@H]1O)[C@H]1CC[C@]2(C)[C@@H]1[C@H](O)C[C@@H]1[C@@]3(C)CC[C@H](O)C(C)(C)[C@@H]3[C@@H](O[C@@H]3O[C@H](CO)[C@@H](O)[C@H](O)[C@H]3O[C@@H]3OC[C@@H](O)[C@H](O)[C@H]3O)C[C@]12C [Notoginsenoside R1]	-0.0455	0.0156
Cn1c(=O)c2c(ncn2CC2OCCO2)n(C)c1=O [Doxofylline]	0.101	0.0399
OC[C@@H]1O[C@@H](OC[C@H]2O[C@@H](OC/C=C/c3ccccc3)[C@H](O)[C@@H](O)[C@@H]2O)[C@H](O)[C@H]1O [Rosarin]	0.0801	0.118
O=c1cc(-c2ccc(O)cc2)oc2cc(O)c([C@@H]3O[C@H](CO)[C@@H](O)[C@H](O)[C@H]3O)c(O)c12 [Isovitexin]	0.0409	0.0479
CC12CCC(CC1=O)C2(C)C (centres undefined) [Camphor]	-0.0599	-0.0168
CC(C)=CCc1c(-c2ccc(O)cc2O)oc2c3c(cc(O)c2c1=O)OC(C)(C)C=C3 [Morusin]	0.0648	-0.298
OC[C@H]1NC[C@H](O)[C@@H](O)[C@@H]1O [1-Deoxynojirimycin]	0.0355	0.0442
COc1cc2c(=O)c(-c3ccc(O)cc3)coc2cc1O [Glycitein]	0.0336	0.1

SMILES	NHEJ repair efficiency (log10) [1]	HR repair efficiency (log10) [2]
C/C(=C\C(=O)CC(C)C(=O)O)[C@H]1CC(=O)[C@@]2(C)C3=C(C(=O)C[C@]12C)[C@@]1(C)CC[C@H](O)C(C)(C)[C@@H]1C[C@@H]3O (some centres undefined) [Ganoderenic Acid B]	0.000561	0.021
C[C@@H]1CC[C@@]2(OC1)O[C@H]1C[C@H]3[C@@H]4CC=C5C[C@@H](O[C@@H]6O[C@H](CO)[C@@H](O)[C@H](O[C@@H]7O[C@H](CO)[C@@H](O)[C@H](O)[C@H]7O)[C@H]6O[C@@H]6O[C@@H](C)[C@H](O)[C@@H](O)[C@H]6O)CC[C@]5(C)[C@H]4CC[C@]3(C)[C@H]1[C@@H]2C [Gracillin]	-0.154	-0.0532
NCC(=O)O [Aminoacetic acid]	0.185	0.151
O=C1CCC[C@@H]2[C@H]3CCC[N+]4([O-])CCC[C@@H](CN12)[C@@H]34 (some centres undefined) [Oxymatrine]	0.0707	-0.0643
OCC1=C[C@@H](O)[C@]2(O[C@@H]3O[C@H](CO)[C@@H](O)[C@H](O)[C@H]3O[C@@H]3O[C@H](CO)[C@@H](O)[C@H](O)[C@H]3O)C=CO[C@@H](O[C@@H]3O[C@H](CO)[C@@H](O)[C@H](O)[C@H]3O)[C@H]12 [Rehmannioside D]	-0.165	-0.0162
O=c1cc(-c2ccc(O)c(O)c2)oc2c([C@@H]3O[C@H](CO)[C@@H](O)[C@H](O)[C@H]3O)c(O)cc(O)c12 [Orientin]	0.0454	0.0493
COc1cc(/C=C/CO)ccc1O[C@@H]1O[C@H](CO)[C@@H](O)[C@H](O)[C@H]1O [Coniferin]	0.0205	0.0767
O=C[C@H](O)[C@@H](O)[C@H](O)[C@H](O)CO[C@H]1O[C@H](CO[C@H]2O[C@H](CO)[C@H](O)[C@H](O)[C@H]2O)[C@H](O)[C@H](O)[C@H]1O [Manninotriose]	0.0359	0.0215
CC[C@H](C)[C@@H]1NC(=O)[C@@H]2CCCN2C(=O)[C@@H]2CCCN2C(=O)[C@@H]2CCCN2C(=O)[C@H](CC(C)C)NC(=O)CNC(=O)CNC(=O)[C@H](Cc2ccccc2)NC1=O [Heterophyllin B]	0.0424	0.0454
CC1(C)CCC2(CO)C(=C3C=CC4C5(C)CCC(OC6OC(COC7OC(CO)C(O)C(O)C7O)C(OC7OC(CO)C(O)C(O)C7O)C(O)C6O)C(C)(CO)C5CCC4(C)C3(C)CC2O)C1 (centres undefined) [Clinopodiside A]	-0.0569	0.0428
C[C@@H]1O[C@@H](O[C@H]2[C@H](OC(=O)[C@]34CCC(C)(C)C[C@H]3C3=CC[C@@H]5[C@@]6(C)C[C@H](O)[C@H](O[C@@H]7O[C@H](CO)[C@@H](O)[C@H](O)[C@H]7O)C(CO)(CO)[C@@H]6CC[C@@]5(C)[C@]3(C)C[C@H]4O)OC[C@H](O)[C@@H]2O)[C@H](O)[C@H](O)[C@H]1O[C@@H]1OC[C@@H](O)[C@H](O[C@@H]2OC[C@](O)(CO)[C@H]2O)[C@H]1O [Platycodin D]	-0.142	-0.287
C[C@@H]1O[C@@H](OC[C@H]2O[C@@H](OCCc3ccc(O)c(O)c3)[C@H](O)[C@@H](O)[C@@H]2OC(=O)/C=C/c2ccc(O)c(O)c2)[C@H](O)[C@H](O)[C@H]1O [Forsythoside A]	0.0797	0.189
COc1ccc(C2OCC3C(c4cc(OC)c(OC)c(OC)c4)OCC23)cc1OC (centres undefined) [Magnolin]	-0.0599	-0.00542
OC[C@H]1O[C@@H](Oc2cc(O)cc(/C=C/c3ccc(O)cc3)c2)[C@H](O)[C@@H](O)[C@@H]1O [Polydatin]	0.036	0.288
COc1cc(C2Oc3ccc(C4Oc5cc(O)cc(O)c5C(=O)C4O)cc3OC2CO)ccc1O (centres undefined) [Iso-Silybin]	-0.138	-0.241
O=C(/C=C/c1ccc(O)c(O)c1)O[C@H]1[C@H](O)C[C@](O)(C(=O)O)C[C@H]1O [Cryptochlorogenic Acid]	0.102	0.168
CC1(C)CC[C@]2(C(=O)O)CC[C@]3(C)C(=CC[C@@H]4[C@@]5(C)C[C@@H](O)[C@H](O)C(C)(C)[C@@H]5CC[C@]43C)[C@@H]2C1 [Maslinic Acid]	-0.0568	-0.0914
O=C1C[C@@H](c2ccc(O)cc2)Oc2cc(O)cc(O)c21 [Naringenin]	-0.176	-0.025
CC1(C)CC[C@]2(C(=O)O)CCC3=C([C@@H](CCl)C[C@@H]4[C@@]5(C)C[C@H](O)[C@H](O)[C@@](C)(C(=O)O)[C@@H]5CC[C@@]34C)[C@@H]2C1 [Tenuigenin]	0.0402	0.0517
C[C@@H]1O[C@@H](O[C@H]2[C@H](OC(=O)[C@]34CCC(C)(C)C[C@H]3C3=CC[C@@H]5[C@@]6(C)C[C@H](O)[C@H](O[C@@H]7O[C@H](CO)[C@@H](O)[C@H](O[C@@H]8O[C@H](CO)[C@@H](O)[C@H](O)[C@H]8O)[C@H]7O)C(CO)(CO)[C@@H]6CC[C@@]5(C)[C@]3(C)C[C@H]4O)OC[C@H](O)[C@@H]2O)[C@H](O)[C@H](O)[C@H]1O[C@@H]1OC[C@@H](O)[C@H](O[C@@H]2OC[C@](O)(CO)[C@H]2O)[C@H]1O [Platycodin D2]	-0.00927	-0.252
O=C1c2ccccc2C(=O)c2c1cc(O)c(CO)c2O [Lucidin]	0.134	0.258
COc1ccc(-c2oc3c(CC=C(C)C)c(O[C@@H]4O[C@H](CO)[C@@H](O)[C@H](O)[C@H]4O)cc(O)c3c(=O)c2O[C@@H]2O[C@@H](C)[C@H](O)[C@@H](O)[C@H]2O[C@@H]2O[C@@H](C)[C@H](O)[C@@H](O)[C@H]2O)cc1 [Epimedin C]	-0.0776	-0.0883
CC1(C)OC(=O)C=C[C@]2(C)[C@H]3CC[C@@]4(C)[C@H](c5ccoc5)OC(=O)[C@H]5O[C@]54[C@]3(C)C(=O)C[C@@H]12 [Obacunone]	-0.0357	0.0481

Reference: the supplement of paper PMC7380943
